67 molecules from PubChem BioAssay AID1259343 (VanderVen Lab, College of Veterinary Medicine, Cornell …, 2017) can be followed below.

SMILES strings stand for the structures. About 2,900 (47%) of roughly 6,200 compounds were called active. Rule as the data show it: active = inhibition above about 50%; inactive = the rest. So high a share suggests a set chosen from earlier hits. The list shows a part of the results.

This assay can be described thus: Mycobacterium tuberculosis growth inhibition, primary screen (AID 1259343). Particulars: inhibition: at 10 µM, active compounds read high; outcome: 10 uM.
As for `O=C(c1ccc(Oc2ccccc2)cc1)C1CCCN(C(=O)c2ccc3nccnc3c2)C1` (configuration not stated), the inhibition was 56% (active). As for `Cc1cc(=O)[nH]c2sc(C(=O)Nc3ccc(Br)cc3)c(N)c12`, the figure is 79.5% (active); as for `COc1ccc(Cl)cc1NCC(=O)N1CCc2sccc2C1`, 83.7% (active). As for `CCCCCCCCON1C(=O)C2C3C=CC(O3)C2C1=O` (configuration not stated), the figure is 8.42% (inactive); as for `O=C(Nc1cccc(-c2cscn2)c1)C1CCN(Cc2cccc(-c3ccco3)c2)CC1`, 86.2% (active); as for `CCCOc1ccc(C=C2SC(=S)NC2=O)cc1`, 86.5% (active).

With `CCC(C)(C)C1CCc2sc3ncnc(NCCN4CCOCC4)c3c2C1` (configuration not stated), the inhibition was 85% (active). The figure for `O=c1c(C2OCC3(CO2)CC2C=CC3C2)coc2ccccc12` (configuration not stated) is 35.6% (inactive).

`O=C(O)c1cccc(=O)n1CCOc1ccccc1Cl`: the inhibition was 53.1% (active). The figure for `Nc1c(C(=O)CCC(=O)O)oc2ccc(Cl)cc12` is 20.1% (inactive); for `Cc1ccccc1N1CCN(Cc2cc(C#CCO)cs2)C(C)C1` (configuration not stated) it is -56.2% (inactive). As for `CCOC(=O)CNC(=O)CSc1ncnc2c1nnn2Cc1ccccc1`, the figure is -26.6% (inactive); as for `Clc1ccc(Cn2nnc3c(SCc4cccnc4)ncnc32)cc1`, 43.6% (inactive); as for `COc1cccc(C(=O)Oc2ccc(C(=O)COC(=O)C3CC(=O)N(C4CCCCC4)C3)cc2)c1` (configuration not stated), -11.2% (inactive). Turning to `CCN(CC)c1ncnc2c1cnn2Cc1ccc(Cl)cc1`, the inhibition is 34.4% (inactive). As for `NC(=O)c1ccn(-c2cccc(Br)c2)n1`, the figure is 10.3% (inactive); as for `CC(C)Cn1ccnc1NC(=O)c1cccc(C(F)(F)F)c1`, 52.5% (active). The figure for `CCOc1ccc(Nc2cncc(Cl)n2)cc1` is 72.5% (active); for `O=S(=O)(Nc1ccc(F)cc1F)c1cccc(F)c1` it is -36.4% (inactive); for `O=C(C=Cc1ccc2c(c1)OCO2)c1ccc(Cl)cc1Cl` it is 73.5% (active).

For the molecule `O=C(O)c1c(NC(=O)C2CCCCC2)sc2c1CCC2`, the inhibition is 79.8% (active). For the molecule `COc1ccc(-c2c(O)c3c(OC)c4c(cc3oc2=O)OC(C)(C)C=C4)cc1`, the inhibition was 63.3% (active). As for `Cn1nc(CC(=O)NC2CCC3CCCCC3C2)c2ccccc2c1=O` (configuration not stated), the figure is 14.5% (inactive). Turning to `CC1CCc2c(Cl)cc(Cl)c(O)c2N1` (configuration not stated), the inhibition was 103% (active). On to `Cc1cc(C)c(Cn2ccnc2CN(C(=O)c2ccc(F)cc2)C2CC2)c(C)c1`, for which the inhibition is 51.5% (active).

Take `O=C1CSC2=NCN(c3ccc(Cl)c(Cl)c3)CN12`: the inhibition is 71.9% (active). The figure for `COc1cc(COc2ccc(NC(C)=O)cc2)c(OC)cc1Br` is 19.7% (inactive).

In the case of `N[C@H]1CN[C@H](C(=O)N2CC(N3CCCCC3)C2)C1`, the inhibition was -19.7% (inactive). As for `O=C1O/C(=C/Br)CCC1c1cccc2ccccc12` (configuration not stated), the figure is 102% (active); as for `O=C(NCCc1ccc(F)cc1)c1ccc(-c2cccc(Cl)c2)s1`, 28.2% (inactive); as for `CC(C)NS(=O)(=O)CCCOc1ccc2c(c1)OCO2`, 50.3% (active). As for `Cc1ccc(NCc2ccc(C(=O)NCC3(CO)CCC3)cc2)cc1`, the figure is 43.9% (inactive); as for `O=C(Cc1cc(-c2cc3ccccc3o2)on1)NCCCN1CCOCC1`, 20.8% (inactive); as for `O=c1c(Cl)c(N2CCN(c3ccccc3)CC2)cnn1Cc1ccccc1Cl`, 17.9% (inactive). As for `O=C(O)c1cc[c]([Hg][Cl])cc1`, the figure is 33.6% (inactive); as for `CC(NCc1cn[nH]c1-c1ccc(-c2ccccc2)cc1)c1ccc(F)cc1` (configuration not stated), 83.9% (active); as for `CN(CC(=O)Nc1ccccc1Br)C1CCc2ccccc21` (configuration not stated), 34.1% (inactive).

In the case of `CN1c2ccccc2-c2nc3ccccc3n2C1c1ccco1` (configuration not stated), the inhibition is 24.8% (inactive).

For the molecule `CC(C)n1cc(CN2CCC(C(=O)Nc3cccc(-c4cccc(Cl)c4)c3)CC2)cn1`, the inhibition was 46.3% (inactive). As for `COc1cc(N/N=C(/C)c2cccc(C(F)(F)F)c2)nc(SC)n1`, the figure is 41.1% (inactive); as for `Fc1ccc(CSCc2csc(-c3ccc(F)cc3)n2)cc1`, 38.6% (inactive); as for `CCCOC(=O)c1ccc(NCN2C(=O)c3ccccc3C2=O)cc1`, 93.9% (active). The figure for `C(=NNc1nc2ccccc2[nH]1)C(=NNc1nc2ccccc2[nH]1)c1ccccc1` is 79.8% (active).

For `CCCc1nc2c(c(=O)c3ccccc3n2C)c(=O)n1CCc1ccccc1`, the inhibition is -32.5% (inactive).

As for `FC(F)(F)c1cc(Nc2ncnc3sccc23)ccc1Br`, the inhibition was 23.6% (inactive). On to `CC1CCCCC1Nc1ccc2nnc(C(F)(F)F)n2n1` (configuration not stated), for which the inhibition is 22.4% (inactive). As for `Cc1ccc(NCCOc2ccccc2F)cc1-n1cnnn1`, the figure is 54.8% (active); as for `CC1NC(=S)N(c2cccc(Oc3ccncc3)c2)C1=O` (configuration not stated), 11.8% (inactive); as for `COc1cccc(-c2noc(CSc3ncnc4sccc34)n2)c1`, 98.8% (active). With `CCCCCCSc1nnc2[nH]c(=O)cc(N)n12`, the inhibition result is “inactive”. The figure for `COc1ccc(-c2csc(-n3[nH]c(C)c(N=Nc4nccs4)c3=O)n2)cc1` is 98.8% (active); for `CCCCc1ccc(N2C(N)=CS/C2=C(/C#N)S(=O)(=O)c2ccccc2)cc1` it is 89.6% (active).

For `O=C(Nc1ccc(Cl)c(Cl)c1)N(Cc1ccc(O)cc1)C1CC1`, the inhibition was 27.8% (inactive). The figure for `Cc1ccc(CSc2nc(CC(=O)NCc3cccs3)cs2)cc1` is 60.2% (active); for `O=C(O)c1cc(O)c2c(c1)C(=O)c1cc(O)cc(O)c1C2=O` it is 91.8% (active); for `C=CCOc1ccc(/C=N\O)cc1Cl` it is 86.2% (active). The figure for `CCOC(=O)Cc1cc(=O)n2[nH]c(-c3ccccc3)c(-c3ccccc3)c2n1` is 40.6% (inactive). The figure for `Cc1ccc(Cl)cc1N1CCN(Cc2nc(C3CC3)no2)CC1` is -5.02% (inactive); for `O=C(O)CCC1NCC2CC1CN1CCCCC21` (configuration not stated) it is 1.66% (inactive). Turning to `Cc1ccc(-c2nc(N3CCN(CCO)CC3)ncc2-c2ccccc2C)cc1`, the inhibition was -0.32% (inactive). The figure for `CCN(C(=O)c1ccc2c(=O)n(CC)c(=O)[nH]c2c1)c1ccccc1C` is -22.1% (inactive); for `CCOc1ccc(C(=O)Nc2cc(C)nn2-c2nc(C)c(C)c(=O)[nH]2)cc1OCC` it is 98.7% (active); for `CN(C)c1ccccc1NC(=O)c1ccccc1OC(F)F` it is 23.1% (inactive). Regarding `CCCCCc1ccc(NC(=O)CCN2CCSC2=O)cc1`, the inhibition was 99% (active).

For `CCc1cc(=O)[nH]c(-n2nc(C)cc2NC(=O)c2cccc(OC)c2OC)n1`, the inhibition is 102% (active). The figure for `Fc1ccccc1-c1nc(-c2ccc(Br)o2)no1` is 28.8% (inactive); for `O=c1ccc(-c2ccc(F)cc2)nn1Cc1ccccc1F` it is 33.9% (inactive).

In general, inhibition refers to the change of the read-out against control, counted positive when it falls.
